The text below walks through data of PubChem BioAssay (EPA / NIEHS).

What is called AC50 is the midpoint of the concentration-response curve, whichever way the signal moves.

Read-out in one assay: CD69, CD69 (gene 969)
The assay can be described thus: BSK_SAg_CD69: BioMAP Diversity Plus: SAg Assay for CD69 Biomarker Activity (AID 2283089).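 On AC50: cell surface CD69 protein quantified by ELISA with fluorescence detection.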 The settings on record: primary human HUVEC with PBMC; actives raise or lower the signal. Put shortly:
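HUVEC co-cultured with PBMC were dosed with chemical, and CD69 was measured by ELISA with fluorescence read-out 24 h later. Bidirectional curve fitting used DMSO as negative control and activity baseline.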

Read-out in assay [1]: Monocyte Chemoattractant Protein-1 (MCP1), CCL2 (gene 6347)
The assay can be described thus: BSK_SAg_MCP1: BioMAP Diversity Plus: SAg Assay for Monocyte Chemoattractant Protein-1 (MCP1) Biomarker Activity (AID 2283090). The settings on record: primary human HUVEC with PBMC; actives raise or lower the signal. Put shortly:
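Values derive from bidirectional fitting of ELISA-measured MCP1 against DMSO controls. Readings were taken 24 h after dosing human vascular endothelial cells co-cultured with peripheral blood mononuclear cells under superantigen stimulation.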

Read-out in assay [2]: E-selectin (Homo sapiens) (UniProt P16581)
The assay can be described thus: BSK_SAg_Eselectin: BioMAP Diversity Plus: SAg Assay for Eselectin Biomarker Activity (AID 2283091). Particulars: primary human HUVEC with PBMC; actives raise or lower the signal. A digest of the protocol: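 Cell-surface E-selectin is read by ELISA at 24 h in the SAg co-culture of HUVEC and PBMC. Curves are fitted in both directions relative to DMSO. Parallel SRB total-protein staining tracks overt toxicity.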

Read-out in assay [3]: Monokine induced gamma interferon (MIG), CXCL9 (gene 4283)
Description: BSK_SAg_MIG: BioMAP Diversity Plus: SAg Assay for Monokine induced gamma interferon (MIG) Biomarker Activity (AID 2283092). The settings on record: primary human HUVEC with PBMC; actives raise or lower the signal. A digest of the protocol: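 HUVEC plus human PBMC co-culture, chemicals dosed and MIG (CXCL9) quantified by ELISA at 24 h. Bidirectional curve fitting against DMSO as negative control and baseline, so both gain and loss of signal count as activity.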

Assay [4] is described as follows: BSK_SAg_PBMCCytotoxicity: PBMC Cytotoxicity Assessment in the BioMAP Diversity Plus: SAg Assay (AID 2283093).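 Further: PBMC viability measured as Alamar Blue reduction fluorescence at 546/580 nm; fitted both ways against DMSO so a hit may be loss or gain of signal.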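 On AC50: PBMC superantigen activated with SEB plus TSST-1 one hour after compound addition.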 Particulars: primary human HUVEC with PBMC. Put shortly:
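Alamar Blue reduction (6 h, ex/em 546/580 nm) read after 90 h culture of PBMC pre-dosed 1 h then stimulated with SEB plus TSST-1, 20 ng/mL each. Gain or loss of signal fitted relative to DMSO.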

Read-out in assay [5]: Interleukin-8 (IL8), CXCL8 (gene 3576)
Description: BSK_SAg_IL8: BioMAP Diversity Plus: SAg Assay for Interleukin-8 (IL8) Biomarker Activity (AID 2283094). Particulars: primary human HUVEC with PBMC; actives raise or lower the signal. A digest of the protocol:
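Primary human endothelial cells with PBMC, exposed 24 h; IL-8 determined by ELISA, analysed bidirectionally relative to DMSO.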

A short description of assay [6]: BSK_SAg_Proliferation: Cell Proliferation Assessment in the BioMAP Diversity Plus: SAg Assay (AID 2283095).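 Further: relative cell number as total protein by SRB absorbance in sub-confluent culture.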 The settings on record: primary human HUVEC with PBMC. Put shortly:
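A human primary co-culture of umbilical vein endothelium and blood mononuclear cells receives compound; relative cell number is quantified at 96 h by SRB staining and 560 nm absorbance, with DMSO-referenced bidirectional curve fitting.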

Assay [7] in a line: BSK_SAg_SRB: Viability Assessment in the BioMAP Diversity Plus: SAg Assay (AID 2283096).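 Further: cells read one day after compound addition; hits may be either gain or loss of signal compared with DMSO.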 Particulars: primary human HUVEC with PBMC. A digest of the protocol:
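SRB absorbance at 560 nm served as the viability read-out. Cells (HUVEC plus peripheral blood mononuclear cells) were TCA-fixed and stained 24 h post-dosing; activity fitted in both directions against DMSO controls.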

Assay [8] concerns the target human CYP2B6, CYP2B6 (gene 1555) (UniProt P20813). The assay can be described thus: NVS_ADME_hCYP2B6: NovaScreen (NVS) CYP450-related Enzyme Activity (ADME) Assay for human CYP2B6 (AID 2283101; active means hit-call score of the fitted dose curve at least 0.9, where 1 is the maximum). Put shortly: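 Recombinant human CYP2B6 with fluorogenic substrate, read by fluorescence intensity 1 h after dosing. Primary screen in duplicate at 10 uM, actives followed in concentration series; signal loss relative to acetonitrile control.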

The target of assay [9] is human CYP2A6, CYP2A6 (gene 1548) (UniProt P11509). Description: NVS_ADME_hCYP2A6: NovaScreen (NVS) CYP450-related Enzyme Activity (ADME) Assay for human CYP2A6 (AID 2283099; active means hit-call score of the fitted dose curve at least 0.9, where 1 is the maximum). A digest of the protocol:
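Compounds screened at 10 uM (duplicate) and, if active, titrated to a 20 uM top concentration against insect-cell-expressed CYP2A6. Loss of fluorescent product signal after 0.5 h, relative to acetonitrile baseline, indicates inhibition.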

In assay [10] the target is human CYP2D6, CYP2D6 (gene 1565) (UniProt P10635). The assay can be described thus: NVS_ADME_hCYP2D6: NovaScreen (NVS) CYP450-related Enzyme Activity (ADME) Assay for human CYP2D6 (AID 2283107; active means hit-call score of the fitted dose curve at least 0.9, where 1 is the maximum). Put shortly: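 Fluorescence readout of recombinant CYP2D6 (insect-cell derived) activity after 1 h incubation with test chemical. Acetonitrile served as baseline, loss-of-signal direction. Single-concentration duplicate screening at 10 uM preceded concentration-response retesting.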

The target of assay [11] is human CYP2C9, CYP2C9 (gene 1559) (UniProt P11712). Description: NVS_ADME_hCYP2C9: NovaScreen (NVS) CYP450-related Enzyme Activity (ADME) Assay for human CYP2C9 (AID 2283108; active means hit-call score of the fitted dose curve at least 0.9, where 1 is the maximum). A digest of the protocol:
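Fluorescence readout of CYP2C9 activity (SF9-expressed human enzyme) at 0.75 h. The primary screen used 10 uM in duplicate, with concentration-response follow-up for actives; acetonitrile was the negative control.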

Assay [12] addresses Cytochrome P450 3A4 (Homo sapiens) (UniProt P08684). The assay can be described thus: NVS_ADME_hCYP3A4: NovaScreen (NVS) CYP450-related Enzyme Activity (ADME) Assay for human CYP3A4 (AID 2283110; active means hit-call score of the fitted dose curve at least 0.9, where 1 is the maximum). Put shortly: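 Compounds screened in duplicate at 10 uM, with follow-up concentration-response for actives, against insect-cell-expressed recombinant enzyme. Activity read by fluorescence 0.33 h after dosing; loss of signal versus acetonitrile control indicates inhibition.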

Assay [13] concerns the target human CYP1A1, CYP1A1 (gene 1543) (UniProt P04798). The assay can be described thus: NVS_ADME_hCYP1A1: NovaScreen (NVS) CYP450-related Enzyme Activity (ADME) Assay for human CYP1A1 (AID 2283100; active means hit-call score of the fitted dose curve at least 0.9, where 1 is the maximum). Put shortly: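 Chemicals were first tested in duplicate at 10 uM, and those passing a 30% inhibition threshold were rerun as concentration series topping at 20 uM. Fluorescence read-out of recombinant enzyme turnover after 1 h, relative to acetonitrile.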

The target in assay [14] is human CYP19A1, CYP19A1 (gene 1588) (UniProt P11511). The assay can be described thus: NVS_ADME_hCYP19A1: NovaScreen (NVS) CYP450-related Enzyme Activity (ADME) Assay for human CYP19A1 (AID 2283098; active means hit-call score of the fitted dose curve at least 0.9, where 1 is the maximum;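 further: potency for inhibitors seen as loss of fluorescent enzyme signal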). A digest of the protocol:
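Primary testing was in duplicate at a single 10 uM concentration, with actives followed up in concentration-response series. Fluorescence read-out of recombinant enzyme activity at 0.5 h, cell-free. Acetonitrile was the negative-control baseline.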

Assay [15] deals with human CYP1A2, CYP1A2 (gene 1544) (UniProt P05177). Description: NVS_ADME_hCYP1A2: NovaScreen (NVS) CYP450-related Enzyme Activity (ADME) Assay for human CYP1A2 (AID 2283102; active means hit-call score of the fitted dose curve at least 0.9, where 1 is the maximum;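 further: fluorescence from turnover of a fluorogenic substrate by recombinant insect-cell CYP1A2; potency for inhibition since loss of fluorescence marks reduced CYP1A2 activity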). A digest of the protocol:
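Enzyme activity of insect-cell-expressed human CYP1A2 measured by fluorescence 0.5 h after compound addition, relative to acetonitrile. Compounds first tested in duplicate at 10 uM, actives followed up in concentration series.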

For assay [16], the target named is rat CYP2A1, Cyp2a1 (gene 24894) (UniProt P11711). The assay can be described thus: NVS_ADME_rCYP2A1: NovaScreen (NVS) CYP450-related Enzyme Activity (ADME) Assay for rat CYP2A1 (AID 2283114). A digest of the protocol: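 Cell-free fluorescence enzyme-activity read on recombinant rat CYP2A1, taken 0.75 h post-dosing. Compounds were screened in duplicate at 10 uM, then hits tested in concentration series (max 20 uM); inhibition scored relative to acetonitrile baseline.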
Chain of rat CYP2A1, Cyp2a1 (gene 24894) (P11711 whole entry, looked up): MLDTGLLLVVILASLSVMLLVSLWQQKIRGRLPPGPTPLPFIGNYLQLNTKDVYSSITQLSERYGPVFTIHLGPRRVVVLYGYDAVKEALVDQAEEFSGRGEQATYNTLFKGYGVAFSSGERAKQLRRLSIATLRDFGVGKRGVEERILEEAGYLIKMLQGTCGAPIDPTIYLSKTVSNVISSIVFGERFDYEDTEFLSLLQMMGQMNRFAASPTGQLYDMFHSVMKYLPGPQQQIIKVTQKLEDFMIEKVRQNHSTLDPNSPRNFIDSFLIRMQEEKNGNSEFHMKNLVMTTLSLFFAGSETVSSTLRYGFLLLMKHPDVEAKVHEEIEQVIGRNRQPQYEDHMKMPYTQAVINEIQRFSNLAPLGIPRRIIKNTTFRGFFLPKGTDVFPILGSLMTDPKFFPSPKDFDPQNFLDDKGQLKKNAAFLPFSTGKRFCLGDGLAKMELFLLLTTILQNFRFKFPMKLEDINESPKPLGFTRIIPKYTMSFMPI

For assay [17], the target named is Cytochrome P450 2C18 (Homo sapiens) (UniProt P33260). The assay can be described thus: NVS_ADME_hCYP2C18: NovaScreen (NVS) CYP450-related Enzyme Activity (ADME) Assay for human CYP2C18 (AID 2283103). A digest of the protocol: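 Enzyme activity measured by fluorescence 0.5 h after compound addition, using recombinant CYP2C18 and a specific substrate. Actives from duplicate 10 uM screening were retested in concentration series (top 20 uM); acetonitrile served as negative baseline.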
Chain of Cytochrome P450 2C18 (Homo sapiens) (P33260 whole entry, looked up): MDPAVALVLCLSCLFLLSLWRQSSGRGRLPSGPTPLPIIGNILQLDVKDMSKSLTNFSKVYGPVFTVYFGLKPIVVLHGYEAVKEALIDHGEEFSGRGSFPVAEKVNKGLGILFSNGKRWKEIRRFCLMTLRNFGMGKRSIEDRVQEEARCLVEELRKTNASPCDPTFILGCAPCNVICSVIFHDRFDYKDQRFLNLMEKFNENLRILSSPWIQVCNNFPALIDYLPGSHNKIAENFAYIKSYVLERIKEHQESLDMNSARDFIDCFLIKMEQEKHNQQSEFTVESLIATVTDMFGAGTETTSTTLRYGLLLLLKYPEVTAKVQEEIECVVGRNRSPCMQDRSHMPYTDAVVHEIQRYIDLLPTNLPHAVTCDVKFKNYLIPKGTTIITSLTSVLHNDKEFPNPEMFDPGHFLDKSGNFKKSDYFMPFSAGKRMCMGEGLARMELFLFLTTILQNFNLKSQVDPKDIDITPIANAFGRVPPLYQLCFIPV

“And” between values parts separate entries of the source, which are not always exact repeats. Equal values may be shown once. Inconclusive results are not listed. The source made the active and inactive calls. How the source made its calls, unless noted: active means hit-call score of the fitted dose curve at least 0.9, where 1 is the maximum; inactive means score below 0.9.

Chain of human CYP2B6, CYP2B6 (gene 1555) (P20813 whole entry, looked up): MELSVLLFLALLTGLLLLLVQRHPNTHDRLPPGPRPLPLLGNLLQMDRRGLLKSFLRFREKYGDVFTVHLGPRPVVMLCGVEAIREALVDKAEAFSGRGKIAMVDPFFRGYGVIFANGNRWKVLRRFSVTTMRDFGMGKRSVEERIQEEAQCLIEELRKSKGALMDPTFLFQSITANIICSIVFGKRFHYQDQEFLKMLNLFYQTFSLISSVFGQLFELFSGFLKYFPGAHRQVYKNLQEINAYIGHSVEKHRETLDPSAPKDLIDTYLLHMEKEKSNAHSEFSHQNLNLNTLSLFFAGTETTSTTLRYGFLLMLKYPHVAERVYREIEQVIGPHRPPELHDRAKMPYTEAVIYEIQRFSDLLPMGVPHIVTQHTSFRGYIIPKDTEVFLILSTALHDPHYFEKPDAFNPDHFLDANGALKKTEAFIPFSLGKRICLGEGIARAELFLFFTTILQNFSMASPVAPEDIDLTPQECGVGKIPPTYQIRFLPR
Chain of human CYP2C9, CYP2C9 (gene 1559) (P11712 whole entry, looked up): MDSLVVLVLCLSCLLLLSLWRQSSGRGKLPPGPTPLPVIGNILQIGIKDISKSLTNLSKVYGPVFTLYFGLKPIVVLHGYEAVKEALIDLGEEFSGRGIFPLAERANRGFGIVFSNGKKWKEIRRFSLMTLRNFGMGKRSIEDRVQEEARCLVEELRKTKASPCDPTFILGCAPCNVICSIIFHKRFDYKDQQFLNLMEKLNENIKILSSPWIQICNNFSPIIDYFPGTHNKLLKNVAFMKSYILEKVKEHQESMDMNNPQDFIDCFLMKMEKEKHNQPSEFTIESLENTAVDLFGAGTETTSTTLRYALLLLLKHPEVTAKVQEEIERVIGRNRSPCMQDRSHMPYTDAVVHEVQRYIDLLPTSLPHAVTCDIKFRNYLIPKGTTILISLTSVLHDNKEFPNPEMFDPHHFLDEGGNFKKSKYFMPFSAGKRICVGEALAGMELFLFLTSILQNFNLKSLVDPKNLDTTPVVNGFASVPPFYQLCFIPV
Chain of E-selectin (Homo sapiens) (P16581 whole entry, looked up): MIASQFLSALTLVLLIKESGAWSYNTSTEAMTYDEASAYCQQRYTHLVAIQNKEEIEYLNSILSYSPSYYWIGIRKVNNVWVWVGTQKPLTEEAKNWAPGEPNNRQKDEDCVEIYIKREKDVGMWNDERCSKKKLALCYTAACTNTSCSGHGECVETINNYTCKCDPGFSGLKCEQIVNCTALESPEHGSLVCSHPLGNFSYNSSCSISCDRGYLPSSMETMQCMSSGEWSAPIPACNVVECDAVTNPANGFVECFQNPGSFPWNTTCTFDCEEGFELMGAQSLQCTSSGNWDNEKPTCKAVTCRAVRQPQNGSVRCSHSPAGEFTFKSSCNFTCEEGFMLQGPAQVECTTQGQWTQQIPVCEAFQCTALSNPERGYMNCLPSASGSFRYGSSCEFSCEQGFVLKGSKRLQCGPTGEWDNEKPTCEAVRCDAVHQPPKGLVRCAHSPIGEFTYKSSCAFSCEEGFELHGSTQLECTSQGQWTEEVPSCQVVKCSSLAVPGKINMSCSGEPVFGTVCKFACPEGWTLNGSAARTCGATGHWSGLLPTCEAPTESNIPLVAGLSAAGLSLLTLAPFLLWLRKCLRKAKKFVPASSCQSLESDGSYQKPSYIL
Chain of Cytochrome P450 3A4 (Homo sapiens) (P08684 whole entry, looked up): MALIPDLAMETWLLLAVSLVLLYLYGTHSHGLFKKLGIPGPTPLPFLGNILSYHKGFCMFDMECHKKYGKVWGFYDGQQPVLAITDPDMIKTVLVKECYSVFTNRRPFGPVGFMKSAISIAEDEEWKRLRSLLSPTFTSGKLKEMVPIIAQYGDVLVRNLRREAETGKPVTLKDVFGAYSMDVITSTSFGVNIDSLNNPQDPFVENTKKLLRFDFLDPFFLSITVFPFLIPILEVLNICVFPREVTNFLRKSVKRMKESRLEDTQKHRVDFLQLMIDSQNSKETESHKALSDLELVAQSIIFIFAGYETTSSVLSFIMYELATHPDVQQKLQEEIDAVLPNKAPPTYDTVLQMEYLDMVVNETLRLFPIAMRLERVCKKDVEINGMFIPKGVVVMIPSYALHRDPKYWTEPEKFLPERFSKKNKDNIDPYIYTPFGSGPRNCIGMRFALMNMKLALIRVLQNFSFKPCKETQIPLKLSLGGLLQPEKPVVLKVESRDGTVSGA
Chain of human CYP2A6, CYP2A6 (gene 1548) (P11509 whole entry, looked up): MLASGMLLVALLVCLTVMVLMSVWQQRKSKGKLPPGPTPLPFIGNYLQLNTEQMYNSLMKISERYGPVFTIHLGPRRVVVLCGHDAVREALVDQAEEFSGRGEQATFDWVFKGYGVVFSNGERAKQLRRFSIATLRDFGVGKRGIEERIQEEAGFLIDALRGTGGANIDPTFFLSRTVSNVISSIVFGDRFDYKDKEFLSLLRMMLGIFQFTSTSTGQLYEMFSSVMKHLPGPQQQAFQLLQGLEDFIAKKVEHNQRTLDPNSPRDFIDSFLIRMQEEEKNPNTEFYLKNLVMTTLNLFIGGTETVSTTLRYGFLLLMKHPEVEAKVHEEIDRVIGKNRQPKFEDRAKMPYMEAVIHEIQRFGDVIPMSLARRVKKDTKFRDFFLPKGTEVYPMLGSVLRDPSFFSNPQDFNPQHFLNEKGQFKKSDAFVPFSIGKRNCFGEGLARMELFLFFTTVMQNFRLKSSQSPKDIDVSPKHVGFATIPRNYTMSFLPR
Chain of human CYP1A1, CYP1A1 (gene 1543) (P04798 whole entry, looked up): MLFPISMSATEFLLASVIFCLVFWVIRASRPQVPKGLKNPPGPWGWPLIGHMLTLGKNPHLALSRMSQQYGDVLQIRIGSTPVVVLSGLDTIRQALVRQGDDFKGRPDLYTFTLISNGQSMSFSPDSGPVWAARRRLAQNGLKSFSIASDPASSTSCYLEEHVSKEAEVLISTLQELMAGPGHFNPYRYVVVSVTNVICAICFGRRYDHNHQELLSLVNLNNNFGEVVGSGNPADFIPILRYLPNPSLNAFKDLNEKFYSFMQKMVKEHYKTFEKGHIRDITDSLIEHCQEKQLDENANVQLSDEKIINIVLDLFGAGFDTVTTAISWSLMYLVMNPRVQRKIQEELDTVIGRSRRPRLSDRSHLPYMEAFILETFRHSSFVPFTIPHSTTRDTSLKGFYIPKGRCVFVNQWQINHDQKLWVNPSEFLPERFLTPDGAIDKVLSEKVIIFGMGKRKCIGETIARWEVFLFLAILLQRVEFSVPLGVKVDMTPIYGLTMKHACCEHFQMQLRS
Chain of human CYP19A1, CYP19A1 (gene 1588) (P11511 whole entry, looked up): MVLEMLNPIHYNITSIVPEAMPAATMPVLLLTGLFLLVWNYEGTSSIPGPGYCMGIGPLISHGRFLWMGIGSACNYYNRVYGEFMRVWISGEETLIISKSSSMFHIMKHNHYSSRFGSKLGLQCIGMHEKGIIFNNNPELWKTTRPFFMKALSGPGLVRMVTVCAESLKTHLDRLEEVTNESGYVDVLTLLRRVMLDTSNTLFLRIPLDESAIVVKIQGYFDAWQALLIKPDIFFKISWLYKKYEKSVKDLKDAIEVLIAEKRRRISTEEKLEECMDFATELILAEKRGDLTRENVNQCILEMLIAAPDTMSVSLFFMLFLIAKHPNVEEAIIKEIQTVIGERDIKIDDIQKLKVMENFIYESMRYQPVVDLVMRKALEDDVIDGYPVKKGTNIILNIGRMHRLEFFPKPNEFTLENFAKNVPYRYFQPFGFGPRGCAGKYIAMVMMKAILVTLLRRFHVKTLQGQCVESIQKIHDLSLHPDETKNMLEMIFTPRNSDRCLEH

Take `COP(=S)(OC)Oc1cc(Cl)c(Cl)cc1Cl`: the outcome in the assay with CD69, CD69 (gene 969) was “inactive”; in assay [1], “inactive”; in assay [3], “inactive”; in [4], “inactive”; in [5], “inactive”; in assay [6], “inactive”. Further, the result in assay [7] was inactive. Moreover, the AC50 in assay [2] was 5.51 µM (active).
As for `O=c1[nH]c(=O)[nH]c(=O)[nH]1`, the outcome in the assay with CD69, CD69 (gene 969) was “inactive”; in assay [1], “inactive”; in assay [2] it was “inactive”; in assay [3], “inactive”; in assay [4], “inactive”; in assay [6], “inactive”. The outcome in assay [7] was inactive. Further, in assay [5], the AC50 was 32.6 µM (active).
For the compound `CC(C)(C)CC(C)(C)c1ccc(O)cc1`, the AC50 with CD69, CD69 (gene 969) was 11.5 µM (active); in assay [1], 9.24 µM (active); in assay [2], 9.86 µM (active); in assay [3] it was 10.7 µM (active); in assay [4] it was 8.43 µM (active); in assay [5], 10.2 µM (active). The values for the AC50 in [6], in assay [7] and in assay [8] were 5.84 µM (active), 11.3 µM (active) and 6.7 µM (active), respectively.
On to `CC(C)(C)c1cc(O)ccc1O`, for which the AC50 with CD69, CD69 (gene 969) is 5.54 µM (active); in [1] it was 8.93 µM (active); in [2] it was 5.56 µM (active); in assay [3] it was 11.4 µM (active); in [4], 3.17 µM (active); in [5] it was 7.38 µM (active). The AC50 was 1.94 µM (active) in assay [6], 15.3 µM (active) in assay [7], 7.54 µM (active) in assay [10] and 5.93 µM (active) in [11]. The outcome in [9] and in assay [12] was inactive.
Regarding `ClC1(Cl)C2(Cl)C3(Cl)C4(Cl)C(Cl)(Cl)C5(Cl)C3(Cl)C1(Cl)C5(Cl)C24Cl` (configuration not stated), the outcome with CD69, CD69 (gene 969) was “inactive”; in assay [1] it was “inactive”; in assay [2], “inactive”; in assay [3], “inactive”; in assay [4], “inactive”; in assay [5], “inactive”. The outcome in assay [6], in [7] and in assay [13] was inactive.
In the case of `CC(C)(c1ccccc1)c1ccc(O)c(C(C)(C)c2ccccc2)c1`, the AC50 in the assay with CD69, CD69 (gene 969) is 11.9 µM (active); in assay [1] it was 9.77 µM (active); in assay [2], 11.9 µM (active); in assay [3], 11.4 µM (active); in [4], 8.97 µM (active); in assay [5] it was 11.4 µM (active). The AC50 was 6 µM (active) in assay [6] and 13 µM (active) in [7]. The compound was classed as inactive in assay [12].
For `Fc1ccc(C2(Cn3cncn3)OC2c2ccccc2Cl)cc1` (configuration not stated), the AC50 is 1.86 µM (active) in assay [14]; 5.36 µM (active) in [15]; 6.5 µM (active) in assay [11]; 5.96 µM (active) in assay [12]; 2.98 µM (active) in [16].
Regarding `O=C1C2(Cl)C3(Cl)C4(Cl)C(Cl)(Cl)C5(Cl)C3(Cl)C1(Cl)C5(Cl)C24Cl` (configuration not stated), the AC50 is 8.18 µM (active) in the assay with CD69, CD69 (gene 969); 11.2 µM (active) in [1]; 19.3 µM (active) in [2]; 10.6 µM (active) in assay [3]; 5.7 µM (active) in assay [4]; 26.2 µM (active) in [5]. In addition, the AC50 in assay [6] is 4.64 µM (active); in [7], 6.17 µM (active); in assay [8], 2.02 µM (active) and 4.09 µM (active) and 1.02 µM (active); in assay [17] it was 0.519 µM (active); in assay [11], 82.1 nM (active) and 2.8 µM (active) and 487 nM (active). Moreover, in assay [12], the outcome was inactive.
